Measurements: the supplement of paper PMC11732987, “Enantioselective OTUD7B fragment discovery through chemoproteomics screening and high-throughput optimisation” (Communications Chemistry, 2025)

Columns and labels:
Assay in all cases: log2 ratio of Biotin-Ahx-Ub-VS probe labelling (fragment/DMSO); higher = less target engagement (more negative = stronger competition), active = hit call of the paper (q ≤ 0.05, log2 ratio ≤ -1)
Conditions in all cases: compound concentration: 200 uM; treatment time: 3 h
USP19 = target: T1, USP19 (UniProt O94966)
T1 sequence (whole entry): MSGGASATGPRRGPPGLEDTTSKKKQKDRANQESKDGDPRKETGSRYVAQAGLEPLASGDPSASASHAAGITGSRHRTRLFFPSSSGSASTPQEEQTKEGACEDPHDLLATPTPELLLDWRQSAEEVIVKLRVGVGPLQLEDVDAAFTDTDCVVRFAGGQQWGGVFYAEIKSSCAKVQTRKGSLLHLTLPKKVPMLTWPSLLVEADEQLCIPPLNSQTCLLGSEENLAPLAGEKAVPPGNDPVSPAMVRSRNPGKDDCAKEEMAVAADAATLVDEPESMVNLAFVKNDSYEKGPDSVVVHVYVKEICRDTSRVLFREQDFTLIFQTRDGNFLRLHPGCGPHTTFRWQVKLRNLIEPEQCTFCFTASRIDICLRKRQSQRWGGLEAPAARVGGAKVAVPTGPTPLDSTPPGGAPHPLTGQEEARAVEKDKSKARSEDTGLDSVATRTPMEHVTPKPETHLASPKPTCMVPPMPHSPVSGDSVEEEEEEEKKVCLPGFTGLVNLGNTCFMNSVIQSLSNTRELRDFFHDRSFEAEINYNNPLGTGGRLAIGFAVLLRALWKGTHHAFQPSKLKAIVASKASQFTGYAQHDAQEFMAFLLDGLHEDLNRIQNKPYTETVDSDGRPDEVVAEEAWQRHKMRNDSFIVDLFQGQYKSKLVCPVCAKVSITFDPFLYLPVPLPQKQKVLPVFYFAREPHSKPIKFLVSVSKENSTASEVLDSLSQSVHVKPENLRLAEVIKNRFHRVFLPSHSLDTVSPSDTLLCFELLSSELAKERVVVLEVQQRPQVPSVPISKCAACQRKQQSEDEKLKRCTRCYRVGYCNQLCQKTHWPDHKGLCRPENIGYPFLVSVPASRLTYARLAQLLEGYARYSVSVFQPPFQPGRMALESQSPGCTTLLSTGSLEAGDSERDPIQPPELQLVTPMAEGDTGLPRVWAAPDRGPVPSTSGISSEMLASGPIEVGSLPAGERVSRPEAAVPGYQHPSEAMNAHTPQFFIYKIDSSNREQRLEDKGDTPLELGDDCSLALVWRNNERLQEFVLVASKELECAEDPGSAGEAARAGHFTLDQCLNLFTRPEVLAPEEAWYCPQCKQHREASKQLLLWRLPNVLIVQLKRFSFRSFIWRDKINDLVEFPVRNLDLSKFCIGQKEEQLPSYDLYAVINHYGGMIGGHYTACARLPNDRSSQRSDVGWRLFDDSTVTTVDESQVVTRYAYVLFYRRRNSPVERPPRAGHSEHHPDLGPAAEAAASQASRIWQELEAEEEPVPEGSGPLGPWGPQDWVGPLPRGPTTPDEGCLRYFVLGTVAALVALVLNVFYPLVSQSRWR
In short: (§1)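 Using Biotin-Ahx-Ub-VS at 0.5 µM final for 1 h, DUBs were labelled in HEK293T lysate (495 µg per sample) that had first been treated in triplicate with fragment at 200 µM or vehicle for 3 h. NeutrAvidin enrichment, LysC and trypsin digestion and diaPASEF LC-MS/MS followed. Spectronaut label-free quantities were global-median-normalised. Values are average log2 fragment/vehicle ratios by unpaired t-test, using proteins with ≥2 unique peptides.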

USP22 = target: T2, USP22 (UniProt Q9UPT9)
T2 sequence (whole entry): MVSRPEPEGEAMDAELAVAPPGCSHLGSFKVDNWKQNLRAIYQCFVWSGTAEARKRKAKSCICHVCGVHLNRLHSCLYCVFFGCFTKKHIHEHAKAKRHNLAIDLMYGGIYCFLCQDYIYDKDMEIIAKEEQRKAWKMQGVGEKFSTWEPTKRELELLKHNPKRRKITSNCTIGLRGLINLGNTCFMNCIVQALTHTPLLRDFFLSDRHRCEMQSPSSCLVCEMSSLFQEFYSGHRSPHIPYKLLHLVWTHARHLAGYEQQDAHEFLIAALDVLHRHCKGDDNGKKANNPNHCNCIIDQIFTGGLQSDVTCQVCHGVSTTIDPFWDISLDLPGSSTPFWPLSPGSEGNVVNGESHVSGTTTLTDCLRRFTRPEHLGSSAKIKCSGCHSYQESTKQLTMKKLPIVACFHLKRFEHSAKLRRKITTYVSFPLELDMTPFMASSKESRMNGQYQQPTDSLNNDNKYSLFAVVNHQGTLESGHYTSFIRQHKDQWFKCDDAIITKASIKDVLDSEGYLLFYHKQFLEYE
In short: as §1

USP24 = USP24 (UniProt Q9UPU5)
In short: as §1

USP25 = target: T3, USP25 (UniProt Q9UHP3)
T3 sequence (whole entry): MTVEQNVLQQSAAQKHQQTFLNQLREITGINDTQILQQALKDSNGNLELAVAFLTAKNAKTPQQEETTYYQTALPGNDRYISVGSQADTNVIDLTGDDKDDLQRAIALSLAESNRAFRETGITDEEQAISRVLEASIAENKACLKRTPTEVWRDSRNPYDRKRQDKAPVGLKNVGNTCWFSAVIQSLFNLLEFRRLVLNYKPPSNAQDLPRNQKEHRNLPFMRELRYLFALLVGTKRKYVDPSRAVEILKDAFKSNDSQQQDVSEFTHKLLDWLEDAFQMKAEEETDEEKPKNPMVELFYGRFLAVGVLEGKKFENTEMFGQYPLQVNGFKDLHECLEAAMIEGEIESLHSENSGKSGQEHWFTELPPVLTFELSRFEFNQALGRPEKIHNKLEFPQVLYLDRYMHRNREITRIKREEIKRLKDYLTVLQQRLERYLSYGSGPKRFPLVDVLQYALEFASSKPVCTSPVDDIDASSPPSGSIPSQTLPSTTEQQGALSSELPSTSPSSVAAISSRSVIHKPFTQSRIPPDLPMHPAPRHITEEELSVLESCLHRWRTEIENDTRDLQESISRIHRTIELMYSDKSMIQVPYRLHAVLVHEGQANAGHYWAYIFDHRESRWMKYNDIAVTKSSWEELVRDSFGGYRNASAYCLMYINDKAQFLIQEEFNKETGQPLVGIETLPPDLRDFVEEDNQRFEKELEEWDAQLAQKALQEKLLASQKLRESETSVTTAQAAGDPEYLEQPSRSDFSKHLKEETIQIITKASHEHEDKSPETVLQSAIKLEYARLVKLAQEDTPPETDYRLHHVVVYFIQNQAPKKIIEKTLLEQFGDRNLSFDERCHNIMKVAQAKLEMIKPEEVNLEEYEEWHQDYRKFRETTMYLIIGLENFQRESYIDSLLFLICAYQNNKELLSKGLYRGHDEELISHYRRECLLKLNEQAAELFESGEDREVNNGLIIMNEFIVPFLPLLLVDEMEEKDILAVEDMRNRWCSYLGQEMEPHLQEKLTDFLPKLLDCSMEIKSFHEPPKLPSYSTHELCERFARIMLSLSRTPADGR
In short: as §1

USP28 = target: T4, USP28 (UniProt Q96RU2)
T4 sequence (whole entry): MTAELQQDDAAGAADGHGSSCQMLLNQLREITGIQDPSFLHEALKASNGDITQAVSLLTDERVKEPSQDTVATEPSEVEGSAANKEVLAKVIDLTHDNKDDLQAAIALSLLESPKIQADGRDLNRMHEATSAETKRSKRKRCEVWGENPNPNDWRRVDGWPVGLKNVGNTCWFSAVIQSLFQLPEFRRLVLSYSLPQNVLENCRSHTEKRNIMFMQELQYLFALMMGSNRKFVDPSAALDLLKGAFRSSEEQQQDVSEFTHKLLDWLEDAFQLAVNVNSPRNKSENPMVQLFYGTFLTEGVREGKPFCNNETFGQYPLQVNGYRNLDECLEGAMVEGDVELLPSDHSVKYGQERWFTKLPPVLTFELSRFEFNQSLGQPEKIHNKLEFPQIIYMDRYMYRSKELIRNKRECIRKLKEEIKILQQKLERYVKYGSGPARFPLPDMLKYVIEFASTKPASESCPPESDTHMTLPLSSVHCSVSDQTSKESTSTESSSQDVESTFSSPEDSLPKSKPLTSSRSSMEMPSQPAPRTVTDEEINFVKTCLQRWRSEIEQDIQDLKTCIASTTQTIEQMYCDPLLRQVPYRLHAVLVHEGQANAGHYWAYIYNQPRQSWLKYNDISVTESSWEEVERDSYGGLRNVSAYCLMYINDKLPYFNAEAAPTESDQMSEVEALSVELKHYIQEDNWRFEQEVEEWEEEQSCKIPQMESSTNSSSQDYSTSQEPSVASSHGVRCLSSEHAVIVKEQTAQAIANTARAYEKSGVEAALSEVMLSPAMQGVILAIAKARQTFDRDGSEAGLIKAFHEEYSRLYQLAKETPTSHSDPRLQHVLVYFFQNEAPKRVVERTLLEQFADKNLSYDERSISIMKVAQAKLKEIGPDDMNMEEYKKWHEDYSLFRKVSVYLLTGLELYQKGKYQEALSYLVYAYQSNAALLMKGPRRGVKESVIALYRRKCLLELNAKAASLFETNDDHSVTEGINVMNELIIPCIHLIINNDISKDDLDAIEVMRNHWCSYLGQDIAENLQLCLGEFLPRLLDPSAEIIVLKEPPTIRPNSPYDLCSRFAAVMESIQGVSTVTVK
In short: as §1

Measured: log2 ratio of Biotin-Ahx-Ub-VS probe labelling

Sequence of USP24 (Q9UPU5 whole entry): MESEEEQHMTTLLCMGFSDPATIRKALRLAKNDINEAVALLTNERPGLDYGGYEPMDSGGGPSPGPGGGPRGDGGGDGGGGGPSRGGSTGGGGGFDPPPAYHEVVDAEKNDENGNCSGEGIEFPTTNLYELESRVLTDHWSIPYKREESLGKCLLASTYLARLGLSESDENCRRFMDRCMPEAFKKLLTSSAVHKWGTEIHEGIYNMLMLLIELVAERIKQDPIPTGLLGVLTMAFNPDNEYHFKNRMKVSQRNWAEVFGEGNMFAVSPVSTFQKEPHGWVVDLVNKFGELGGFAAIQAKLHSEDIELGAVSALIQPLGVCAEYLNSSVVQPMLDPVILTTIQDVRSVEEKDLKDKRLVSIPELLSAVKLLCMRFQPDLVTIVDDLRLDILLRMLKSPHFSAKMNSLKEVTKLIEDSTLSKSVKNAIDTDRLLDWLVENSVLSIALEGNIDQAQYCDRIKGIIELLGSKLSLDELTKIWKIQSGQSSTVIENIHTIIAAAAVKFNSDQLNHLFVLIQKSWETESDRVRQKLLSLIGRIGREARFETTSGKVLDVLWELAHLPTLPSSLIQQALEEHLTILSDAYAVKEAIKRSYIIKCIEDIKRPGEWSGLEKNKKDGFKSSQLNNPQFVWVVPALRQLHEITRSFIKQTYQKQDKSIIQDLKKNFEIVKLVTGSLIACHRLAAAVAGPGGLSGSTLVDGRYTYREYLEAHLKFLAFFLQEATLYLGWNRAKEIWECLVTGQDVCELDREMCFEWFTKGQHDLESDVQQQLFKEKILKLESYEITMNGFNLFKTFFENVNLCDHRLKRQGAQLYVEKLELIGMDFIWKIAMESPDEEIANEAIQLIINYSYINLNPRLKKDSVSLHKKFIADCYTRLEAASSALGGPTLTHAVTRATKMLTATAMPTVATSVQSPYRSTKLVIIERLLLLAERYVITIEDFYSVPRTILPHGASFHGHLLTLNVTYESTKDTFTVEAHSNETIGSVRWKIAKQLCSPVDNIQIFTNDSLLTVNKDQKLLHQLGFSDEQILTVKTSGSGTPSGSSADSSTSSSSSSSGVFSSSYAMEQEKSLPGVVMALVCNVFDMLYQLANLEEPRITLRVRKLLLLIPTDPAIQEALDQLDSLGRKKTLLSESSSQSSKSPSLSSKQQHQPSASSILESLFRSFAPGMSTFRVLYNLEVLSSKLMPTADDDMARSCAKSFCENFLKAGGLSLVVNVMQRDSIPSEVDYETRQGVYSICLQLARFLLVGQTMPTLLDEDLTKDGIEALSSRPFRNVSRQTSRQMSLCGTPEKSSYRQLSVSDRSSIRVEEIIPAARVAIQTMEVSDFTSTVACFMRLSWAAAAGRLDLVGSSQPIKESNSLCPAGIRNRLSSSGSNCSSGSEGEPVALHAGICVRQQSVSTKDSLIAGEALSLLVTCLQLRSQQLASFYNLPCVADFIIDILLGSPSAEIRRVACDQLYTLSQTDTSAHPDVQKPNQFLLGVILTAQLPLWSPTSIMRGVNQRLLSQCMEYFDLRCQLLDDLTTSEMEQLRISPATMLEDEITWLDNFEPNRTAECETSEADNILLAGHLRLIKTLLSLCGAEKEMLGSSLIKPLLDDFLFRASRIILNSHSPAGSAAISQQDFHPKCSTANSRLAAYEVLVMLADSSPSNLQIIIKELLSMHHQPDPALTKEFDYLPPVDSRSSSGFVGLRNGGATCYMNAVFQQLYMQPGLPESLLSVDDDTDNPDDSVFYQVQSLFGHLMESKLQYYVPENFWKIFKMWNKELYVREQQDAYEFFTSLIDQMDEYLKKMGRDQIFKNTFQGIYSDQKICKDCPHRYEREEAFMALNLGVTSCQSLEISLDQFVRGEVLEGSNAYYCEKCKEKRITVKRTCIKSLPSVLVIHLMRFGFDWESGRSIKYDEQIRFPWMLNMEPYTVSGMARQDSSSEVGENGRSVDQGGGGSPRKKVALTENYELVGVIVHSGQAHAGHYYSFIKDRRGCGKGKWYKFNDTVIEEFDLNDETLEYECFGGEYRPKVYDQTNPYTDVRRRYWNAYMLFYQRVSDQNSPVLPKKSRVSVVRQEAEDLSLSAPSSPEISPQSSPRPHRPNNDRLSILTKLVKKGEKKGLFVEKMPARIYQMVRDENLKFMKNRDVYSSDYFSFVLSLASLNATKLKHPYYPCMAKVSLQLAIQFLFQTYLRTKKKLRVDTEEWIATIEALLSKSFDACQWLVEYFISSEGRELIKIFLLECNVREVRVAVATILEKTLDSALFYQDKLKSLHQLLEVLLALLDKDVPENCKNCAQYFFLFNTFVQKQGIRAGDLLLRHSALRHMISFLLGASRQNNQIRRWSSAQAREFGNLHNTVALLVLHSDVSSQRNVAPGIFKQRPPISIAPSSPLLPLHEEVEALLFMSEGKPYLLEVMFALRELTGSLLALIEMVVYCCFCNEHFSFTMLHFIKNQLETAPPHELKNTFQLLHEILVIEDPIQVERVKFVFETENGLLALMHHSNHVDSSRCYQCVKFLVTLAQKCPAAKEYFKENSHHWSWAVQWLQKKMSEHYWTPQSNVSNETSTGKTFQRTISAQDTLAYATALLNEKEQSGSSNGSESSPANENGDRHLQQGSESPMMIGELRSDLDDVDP

Cl.Cn1ncc2c1CC(NC(=O)CCl)CC2 (stereo not given)
inactive: USP19 0.0381 | USP22 0.0984 | USP24 0.0406 | USP25 -0.321 | USP28 -0.758
